Compounds with a hit are over-represented: about 2.3% of the library has one in this group of screens.
CHO-K1 Ca antag: counter-screen for M1 antagonists: effect in parental CHO-K1 cells | AID 602250 | ATP-induced calcium, Fluo-8 fluorescence | inhibition, % at 3 µM | actives 0.6% (n = 360,000);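 active = inhibition above a per-plate cutoff, the plate's mean sample inhibition plus 3 SD, cut at about 24% in these data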;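 note: 0% = DMSO plus EC80 ATP and 100% = DMSO alone without ATP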
M1 PAM: human M1 muscarinic receptor positive allosteric modulators, primary screen, CHO-K1 cells, Fluo-8 calcium fluorescence, 1536-well. activation, % at 3 µM. Muscarinic acetylcholine receptor M1 (Homo sapiens), P11229. CHO-K1 hM1, ACh EC20; 0% = ACh EC20, 100% = maximal ACh. actives 0.088% (n = 360,000); in the data active = activation above about 19%, passing the limit was not always enough
Target sequence (P11229 whole entry, looked up): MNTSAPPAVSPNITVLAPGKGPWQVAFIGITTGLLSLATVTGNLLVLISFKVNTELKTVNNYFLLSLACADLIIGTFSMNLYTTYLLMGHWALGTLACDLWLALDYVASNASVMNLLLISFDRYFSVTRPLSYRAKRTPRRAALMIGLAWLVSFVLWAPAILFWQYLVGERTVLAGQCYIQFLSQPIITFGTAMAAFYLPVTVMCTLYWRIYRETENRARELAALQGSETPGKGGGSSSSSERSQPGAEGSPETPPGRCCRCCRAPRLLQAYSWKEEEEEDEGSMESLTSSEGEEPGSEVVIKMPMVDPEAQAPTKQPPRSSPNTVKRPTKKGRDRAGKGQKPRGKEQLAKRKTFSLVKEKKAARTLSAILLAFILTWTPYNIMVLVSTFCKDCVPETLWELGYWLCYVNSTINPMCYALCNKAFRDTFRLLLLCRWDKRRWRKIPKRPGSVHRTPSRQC
CHRM1 antagonist: human M1 muscarinic receptor antagonists, primary screen, CHO-K1 cells, Fluo-8 calcium fluorescence, 1536-well. Muscarinic acetylcholine receptor M1 (Homo sapiens), P11229. CHO-K1 hM1, ACh EC80 antagonist. inhibition, % at 3 µM. actives 1.3% (n = 360,000);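 active = percent inhibition above its own plate's cutoff, namely the mean of that plate's compound wells plus 3 SD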;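 note: peak over basal fluorescence ratio during 140 s after agonist addition; 0% = ACh EC80 plus DMSO and 100% = DMSO alone without agonist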
M1 ag: human M1 muscarinic receptor agonists, primary screen, Fluo-8 calcium fluorescence, CHO-K1 cells, HTS. AID 588814, 2011. activation, % at 3 µM. actives 0.33% (n = 360,000). CHO-K1 hM1, agonist mode; 0% DMSO, 100% acetylcholine EC100;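 active = activation above the run's mean compound activation plus 3 SD, cut at about 16% in these data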;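 note: peak over basal fluorescence ratio within a 140 s kinetic read after compound addition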
CHO-K1 Ca ag: counter-screen for M1 agonists: effect in parental CHO-K1 cells. actives 0.48% (n = 360,000). Fluo-8 calcium fluorescence; scaled to maximal ATP response, vehicle zero. activation, % at 3 µM; in the data active = activation above about 15%;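 note: untransfected CHO-K1 host cells lacking M1 receptor as counterscreen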
M1 PAM parental: nonselective calcium activators in parental CHO-K1 cells, primary screen, counter-screen for M1 PAM project, cell-based, Fluo-8 calcium fluorescence, full deck, 1536-well; ATP EC20; 0% at ATP EC20, 100% at ATP max; activation, % at 3 µM; actives 0.02% (n = 360,000);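 active = activation above the run cutoff, the mean activation of all test compounds plus 3 SD, cut at about 40% in these data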;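 note: peak over basal fluorescence ratio in a 140 s read after ATP addition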
An asterisk follows results filed as active.

SMILES	CHO-K1 Ca antag	M1 PAM	CHRM1 antagonist	M1 ag	CHO-K1 Ca ag	M1 PAM parental
CCn1c(=S)sc2c(=O)n(CC(=O)Nc3cccc(OC)c3)c(C)nc21	-20	9	-18	-2	1	18
CN(C)C/C=C/C(O)(c1ccccc1)c1ccccc1	-4	-26	97*	-7	1	19
CCc1nc2ccc(C(=O)Nc3ccc(NC(C)=O)cc3)cn2c1N(C)CCCc1ccccc1	2	-29	47*	-4	2	6
COc1ccc(NC(=O)C2CCN(S(=O)(=O)c3cccc4nonc34)CC2)cc1	3	-3	-1	0	5	10
COC(=O)c1sc(NC(=O)c2cccc([N+](=O)[O-])c2)c(C(N)=O)c1C	-6	4	1	-4	0	12
COc1ccc(C(=O)NNC(=S)NC(=O)C(C)(C)C)cc1	15	-24	29	77*	86*	-31
Cn1c(=O)c(N=O)c(N)n(Cc2ccccc2)c1=S	-14	5	-4	2	1	11
O=C(N/N=C\c1ccc([N+](=O)[O-])s1)C1COc2ccccc2O1 (stereo not given)	65*	5	-6	-2	1	-2
CCOC(=O)C1=C(CS(=O)(=O)c2ccc(F)cc2)NC(=O)NC1c1ccc(O)c(O)c1 (stereo not given)	7	7	-3	1	0	-22
NNC(=O)CCN1CCN(C(c2ccccc2)c2ccccc2)CC1	-15	-16	61*	-7	0	14
COc1ccc(NC(=O)C(Cl)=C(Cl)Cl)cn1	-9	8	-2	-7	0	18
Cn1ccc2c(N3c4ccccc4CCc4ccccc43)cc3c(c21)C1CCC3C1 (stereo not given)	9	-16	37*	-12	0	6
CCCOc1ccc(C(=O)NNC(=S)NC(=O)c2cc(-c3ccc(Cl)cc3)nc3ccccc23)cc1	13	4	4	-2	0	3
Cc1ccc(NC(=O)CSCC(=O)OCc2cc(=O)oc3cc(O)ccc23)c(C)c1	-12	9	-11	-1	2	0
CN1CCN(c2ccc(NC(=O)c3cccc(OCc4ccccc4)c3)cc2)CC1	-4	-23	-17	-10	1	12
CC1CCN(S(=O)(=O)c2ccc(NC(=O)CN3CCCC(C)C3)cc2)CC1 (stereo not given)	7	-5	5	-7	0	-6
CCOC(=O)C1=C(C)N(CC(C)C)C(=O)/C1=C\c1ccc(OCC(=O)Nc2ccccc2)cc1	-1	-20	34*	-4	1	13
CCN(CC)S(=O)(=O)c1ccc(N2Cc3ccccc3C2=N)cc1	-2	-9	30*	-3	5	8
Cc1cc(C)cc(NC(=O)Nc2ccc3c(c2)N(C)C(=O)CS3)c1	21	-29	44*	-2	13	-2
CC(C)C[C@@H]1CN=C(N)N1C[C@@H]1CCCN1C[C@H](C)N1C[C@@H](Cc2ccccc2)N(CCCC2CCCC2)C1=N	-9	-31	34*	-10	0	-2
COc1cc(OC)c(C(=O)OCC(=O)N2CCOCC2)cc1OC	2	6	-4	-4	10	-8
COC(=O)C1=C(C)Nc2c(c(=O)n(C)c(=O)n2C)C1c1ccc(Cl)cc1 (stereo not given)	11	2	3	-4	1	-10
CC12CCC3(CO)COC(c4ccccc4O1)C2C3 (stereo not given)	-23	7	-9	-2	1	10
CCS(=O)(=O)c1ncc(Cl)c(C(=O)Nc2ccc(S(=O)(=O)N(C)c3ccccc3)cc2)n1	14	-24	88*	-6	1	-30
Nc1nccnc1C(=O)OCC(=O)c1ccc[nH]1	-3	5	-4	-2	1	-4
O=C(CCc1ccc(S(=O)(=O)N2CCOCC2)cc1)Nc1nc(COc2ccccc2)cs1	-1	-18	18	-4	11	5
Cc1ccc(C)n1-n1c(C)nc2sc3c(c2c1=O)CCCCC3	-9	-21	28*	-5	1	19
